According to PubChem BioAssay:
For some of these results: Results with a measured potency or affinity are listed apart. The source made the active and inactive calls.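 How the source made its calls, unless noted: active means fluorescence ratio normalized to control raised more than 50% in primary screen plus both repeat runs; inactive means the rest.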

Experiments:
[1] = test system: TRPC4 beta (transient receptor potential cation channel C4), mouse; experiment: activators of mouse TRPC4 channel, confirmation, cell-based, Fluo4 calcium, HEK293 TRPC4beta/mu-opioid, duplicates, 10 µM (AID 2426); conditions: Fluo4 calcium fluorescence, at 10 µM; active compounds read high
[2] = test system: transient receptor potential cation channel C4 beta (TRPC4), mouse; experiment: activators of mouse TRPC4 channel, confirmation, cell-based, second round, Fluo4, HEK293 TRPC4beta/mu-opioid, 1 µM (AID 2461;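 active means primary screen active and over 50% activation in each of two duplicate runs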); conditions: Fluo4 calcium fluorescence, at 1 µM; active compounds read high
[3] = test system: TRPC4 (transient receptor potential cation channel C4 beta), mouse; experiment: positive allosteric modulators of mouse TRPC4, confirmation, cell-based, second round, Fluo-4, HEK293 TRPC4beta/mu-opioid, 1 µM (AID 2554;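 active means primary screen hit whose fluorescence ratio, in both repeats, exceeds the weak agonist control mean by 3 SD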); conditions: DAMGO EC20, Fluo-4 calcium flux, at 1 µM; active compounds read high
[4] = test system: TRPC4 beta (transient receptor potential cation channel C4), mouse; experiment: positive allosteric modulators of mouse TRPC4, confirmation, cell-based, Fluo-4, HEK293 TRPC4beta/mu-opioid (AID 2555;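 active means primary screen hit whose calcium fluorescence ratio, in both repeats, exceeds the weak agonist control mean by 3 SD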); conditions: DAMGO EC20, Fluo-4 calcium flux, at 10 µM; active compounds read high
[5] = target: Short transient receptor potential channel 4 (Mus musculus) (UniProt Q9QUQ5); experiment: inhibitors of mouse TRPC4 channel, confirmation, cell-based, Fluo4, HEK293 TRPC4beta/mu-opioid (AID 2636;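 active means calcium signal cut by more than 3 SD below the full-agonist control yet still positive, in both repeats and the earlier primary screen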); conditions: DAMGO, Fluo4 calcium flux, at 10 µM; active compounds read high
[6] = target: Short transient receptor potential channel 4 (Mus musculus) (UniProt Q9QUQ5); experiment: inhibitors of mouse TRPC4 channel, confirmation, cell-based, second round, Fluo4, HEK293 TRPC4beta/mu-opioid, 1 µM (AID 2637;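 active means calcium signal ratio cut to more than 3 SD under the fully stimulated control mean yet still positive, in both repeats and the primary screen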); conditions: Fluo4 calcium flux, DAMGO, at 1 µM; active compounds read high
[7] = target: Short transient receptor potential channel 4 (Mus musculus) (UniProt Q9QUQ5); experiment: mouse TRPC4 channel activators, dose response, cell-based, HEK293 TRPC4/mu-opioid, Fluo-4 calcium (AID 434937;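 active means primary screen activator hit with a dose response curve and TRPC4 channel activation at any tested dose; inactive means no activation, no dose response, or not a primary hit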)
[8] = target: Short transient receptor potential channel 4 (Mus musculus) (UniProt Q9QUQ5); experiment: TRPC4 positive allosteric modulators, dose response, cell-based, HEK293 TRPC4/mu-opioid, Fluo-4 calcium, EC20 DAMGO (AID 434941;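 active means earlier screen potentiator hit that boosts the TRPC4 ion channel at some dose, with a dose response; inactive means no potentiation, no dose response, or not a prior hit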;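 further: calcium entry triggered by an EC20 dose of DAMGO at the co-expressed mu-opioid receptor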)
[9] = target: Short transient receptor potential channel 4 (Mus musculus) (UniProt Q9QUQ5); experiment: mouse TRPC4 channel inhibitors, dose response, cell-based, HEK293 TRPC4/mu-opioid, Fluo-4 calcium (AID 434942;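 active means primary screen inhibitor hit that blocks the TRPC4 channel at some tested dose, yielding a dose curve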)
[10] = target: Short transient receptor potential channel 6 (Mus musculus) (UniProt Q61143); experiment: inhibition of mouse TRPC6 channel, confirmation, selectivity assay for TRPC4 inhibitor project, cell-based, HEK293, membrane potential dye, duplicate (AID 434948;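 active means active in primary screen and both duplicates, each dropping signal beyond three positive-control SD with fluorescence still positive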); conditions: HEK293 TRPC6, membrane potential dye fluorescence, at 10 µM, stimulated with maximal-effect acetylcholine; active compounds read high
[11] = target: Short transient receptor potential channel 6 (Mus musculus) (UniProt Q61143); experiment: activation of mouse TRPC6 channel, confirmation, selectivity assay for TRPC4 activator project, cell-based, HEK293, membrane potential dye, duplicate (AID 434950;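 active means membrane potential signal rise above negative control mean plus 3 SD in both duplicates, also active in the earlier TRPC4 screen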); conditions: HEK293 TRPC6, membrane potential fluorescence, at 10 µM; active compounds read high
[12] = target: Short transient receptor potential channel 6 (Mus musculus) (UniProt Q61143); experiment: TRPC6 potentiation by TRPC4 potentiator hits, confirmation, selectivity assay for TRPC4 potentiator project, HEK293 cells, membrane potential dye, duplicate (AID 434952;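 active means compound raising the membrane signal above positive-control mean plus 3 SD in both repeats, and a primary screen hit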); conditions: HEK293 TRPC6, membrane potential dye fluorescence, at 10 µM, maximal acetylcholine added after compound; active compounds read high
[13] = target: Short transient receptor potential channel 4 (Mus musculus) (UniProt Q9QUQ5); experiment: calcium flux activators in TRPC4/5HT1a cells, counter-screen for TRPC4 activator project, cell-based, second counter screen, HEK293 TRPC4/5HT1a, Fluo-4 (AID 434977;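 active means calcium signal rise above buffer-control mean plus 5 SD in both duplicates, and also a hit in the primary screen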); conditions: Fluo-4 calcium flux, at 10 µM; active compounds read high
[14] = calcium flux inhibitors in TRPC4/5HT1a cells, confirmation, counter-screen for TRPC4 inhibitor project, cell-based, second counter screen, HEK293 TRPC4/5HT1a, Fluo-4 (AID 434978;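 active means primary screen active whose calcium signal fell more than 3 SD beyond the full-serotonin control mean in both duplicate plates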;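 further: serotonin given first at submaximal then at maximal dose after compound preincubation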); conditions: Fluo-4 calcium flux, at 10 µM, serotonin added to trigger calcium flux; active compounds read high
[15] = test system: TRPC4 (mouse), co-expressed with 5HT1a in HEK293; experiment: calcium flux potentiators in TRPC4/5HT1a cells, confirmation, counter-screen for TRPC4 potentiator project, cell-based, second counter screen, HEK293 TRPC4/5HT1a, Fluo-4 (AID 434979;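 active means signal rise over 3 SD above mean of control wells given weak agonist, in both repeats and first screen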); conditions: Fluo-4 calcium flux, at 10 µM, serotonin added at its EC20 dose; active compounds read high
[16] = calcium flux activation in mu-opioid HEK293 cells, confirmation, counter-screen for TRPC4 activator project, cell-based, HEK293 mu-opioid receptor line (AID 449723;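 active means hit in primary screen, with calcium signal over 5 SD above buffer well mean in both duplicates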;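 further: counter screen cells carry the mu-opioid receptor alone and lack TRPC4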); conditions: Fluo-4 calcium fluorescence, at 10 µM; active compounds read high
[17] = calcium flux enhancement in mu-opioid HEK293 cells, confirmation, counter-screen for TRPC4 allosteric potentiator project, cell-based, HEK293 mu-opioid receptor line (AID 449724;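 active means calcium signal rise more than 3 SD above the low-dose agonist control mean, in both duplicate plates and the primary screen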); conditions: Fluo-4 calcium flux, at 10 µM, compound added before EC20 DAMGO stimulus; active compounds read high

Measured: potentiation

Chain of Short transient receptor potential channel 4 (Mus musculus) (Q9QUQ5 whole entry, looked up): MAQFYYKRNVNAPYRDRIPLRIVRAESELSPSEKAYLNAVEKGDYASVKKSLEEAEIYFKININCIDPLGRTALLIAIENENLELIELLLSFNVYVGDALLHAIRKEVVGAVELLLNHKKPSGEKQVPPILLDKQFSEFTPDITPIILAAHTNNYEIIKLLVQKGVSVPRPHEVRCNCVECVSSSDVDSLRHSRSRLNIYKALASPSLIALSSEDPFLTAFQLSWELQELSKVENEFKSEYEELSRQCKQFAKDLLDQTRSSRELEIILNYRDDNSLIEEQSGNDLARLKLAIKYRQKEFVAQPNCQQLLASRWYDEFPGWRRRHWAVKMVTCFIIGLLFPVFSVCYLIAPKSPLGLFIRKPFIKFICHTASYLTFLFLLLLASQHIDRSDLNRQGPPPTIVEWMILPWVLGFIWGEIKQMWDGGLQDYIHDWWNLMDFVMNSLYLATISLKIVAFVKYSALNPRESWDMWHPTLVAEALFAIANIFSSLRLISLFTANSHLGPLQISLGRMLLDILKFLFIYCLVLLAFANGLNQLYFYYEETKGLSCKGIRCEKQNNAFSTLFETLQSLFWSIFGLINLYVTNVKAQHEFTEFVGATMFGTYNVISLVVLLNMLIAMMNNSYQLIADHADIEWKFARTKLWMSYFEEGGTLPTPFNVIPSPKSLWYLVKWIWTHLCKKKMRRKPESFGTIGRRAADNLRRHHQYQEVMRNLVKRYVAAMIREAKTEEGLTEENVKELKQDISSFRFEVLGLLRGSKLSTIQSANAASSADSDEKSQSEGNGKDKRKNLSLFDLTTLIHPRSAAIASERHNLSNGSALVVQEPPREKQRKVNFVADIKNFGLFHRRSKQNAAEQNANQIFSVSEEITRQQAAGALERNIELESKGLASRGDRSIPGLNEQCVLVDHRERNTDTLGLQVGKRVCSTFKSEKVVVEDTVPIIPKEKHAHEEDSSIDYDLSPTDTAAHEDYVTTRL
Chain of Short transient receptor potential channel 6 (Mus musculus) (Q61143 whole entry, looked up): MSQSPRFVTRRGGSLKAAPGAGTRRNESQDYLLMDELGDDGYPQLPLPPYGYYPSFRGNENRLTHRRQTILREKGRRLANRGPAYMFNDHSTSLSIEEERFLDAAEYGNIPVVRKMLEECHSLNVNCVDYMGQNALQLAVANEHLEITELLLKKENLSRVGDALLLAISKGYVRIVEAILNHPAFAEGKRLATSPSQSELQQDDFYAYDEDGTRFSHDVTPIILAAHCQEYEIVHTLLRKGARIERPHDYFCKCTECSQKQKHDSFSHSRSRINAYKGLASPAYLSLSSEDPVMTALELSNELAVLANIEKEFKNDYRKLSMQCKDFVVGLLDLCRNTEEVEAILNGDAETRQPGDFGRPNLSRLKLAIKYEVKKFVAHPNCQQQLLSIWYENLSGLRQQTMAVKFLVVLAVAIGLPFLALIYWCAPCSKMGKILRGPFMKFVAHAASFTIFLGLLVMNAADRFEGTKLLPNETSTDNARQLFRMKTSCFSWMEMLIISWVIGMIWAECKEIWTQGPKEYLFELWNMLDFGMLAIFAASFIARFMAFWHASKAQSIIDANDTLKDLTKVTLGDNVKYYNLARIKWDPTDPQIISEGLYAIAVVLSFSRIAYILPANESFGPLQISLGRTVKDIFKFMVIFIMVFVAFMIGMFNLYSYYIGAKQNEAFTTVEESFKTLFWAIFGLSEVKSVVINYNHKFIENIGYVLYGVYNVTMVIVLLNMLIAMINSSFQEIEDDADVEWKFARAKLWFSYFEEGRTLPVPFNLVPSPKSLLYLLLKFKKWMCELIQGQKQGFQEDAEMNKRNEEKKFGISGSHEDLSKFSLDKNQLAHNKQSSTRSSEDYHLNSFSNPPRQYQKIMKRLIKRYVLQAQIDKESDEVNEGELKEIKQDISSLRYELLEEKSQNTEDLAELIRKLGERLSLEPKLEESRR

Cc1nn2c(N3CCN(C)CC3)c3c(nc2c1-c1ccccc1)CCCC3
inactive: [1] | [2] | [3] | [4] | [5] | [6] | [7] | [8] | [9] | [10] | [11] | [12] | [13] | [14] | [15] | [16] | [17]

COc1ccc(Br)cc1CN1CCC(N2CCCC2)CC1
active: [15] 13.5%
inactive: [1] | [2] | [3] | [4] | [5] | [6] | [7] | [8] | [9] | [10] | [11] | [12] | [13] | [14] | [16] | [17]

CCN1CCCC(OC(=O)c2cc(-c3ccccc3Cl)nc3ccccc23)C1 (stereo unspecified)
active: [15] 9.46%
inactive: [1] | [2] | [3] | [4] | [5] | [6] | [7] | [8] | [9] | [10] | [11] | [12] | [13] | [14] | [16] | [17]

N=c1c(C(=O)NCC2CCCO2)cc2c(=O)n3ccccc3nc2n1Cc1ccccc1Cl (stereo unspecified)
active: [3] 96% | [4] 102% | [15] 101%
inactive: [1] | [2] | [5] | [6] | [7] | [8] | [9] | [10] | [11] | [12] | [13] | [14] | [16] | [17]

COc1ccc(N=C2SCC(=O)N2Cc2ccccc2)cc1
inactive: [1] | [2] | [3] | [4] | [5] | [6] | [7] | [8] | [9] | [10] | [11] | [12] | [13] | [14] | [15] | [16] | [17]

COc1ccccc1CNCc1cc(Br)ccc1OC
inactive: [1] | [2] | [3] | [4] | [5] | [6] | [7] | [8] | [9] | [10] | [11] | [12] | [13] | [14] | [15] | [16] | [17]

C1CCN(c2nc(N3CCCCC3)nc(N3CCNCC3)n2)CC1
active: [15] 8.18%
inactive: [1] | [2] | [3] | [4] | [5] | [6] | [7] | [8] | [9] | [10] | [11] | [12] | [13] | [14] | [16] | [17]

CN1CCN(c2ccc(S(=O)(=O)N3CCCCC3)cc2NC(=O)c2ccc(F)cc2F)CC1
active: [15] 14.3%
inactive: [1] | [2] | [3] | [4] | [5] | [6] | [7] | [8] | [9] | [10] | [11] | [12] | [13] | [14] | [16] | [17]
